Assay results published in PubChem BioAssay (NCATS).
Records with an inconclusive call do not appear. Activity calls are given as the source filed them. The call rests on the fitted dose curve; in most records, active means well fitted inhibition curve with a large enough effect; inconclusive means small, poorly fitted or top-dose-only effect; inactive means flat fitted curve, though single readings scatter.

Columns and labels:
Experiment in all cases: Cytotoxic Profiling of Annotated Libraries Using Quantitative High-Throughput Screening (AID 1296008); further: nearly all actives have a fitted effect of over 60% in size
Conditions in all cases: Five cell lines viability, CellTiter-Glo ATP luminescence, 48-72 h; max response: active compounds read low
CRL-7250 = normal cell line; test system: CRL-7250
Method in brief: (§1)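 Cells exposed to compounds for 48 or 72 hr at 37 degrees Celsius. Viability read as ATP-coupled luminescence with CellTiter-Glo after 10 min at room temperature.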

HEK293 = test system: HEK293
Method in brief: as §1

HaCat = test system: HaCat
Method in brief: as §1

KB-3-1 = test system: KB-3-1
Method in brief: as §1

NIH3T3 = test system: NIH3T3
Method in brief: as §1

Measured: max response
On the % scale 0 is the no-effect control and ±100 the full control effect.

CCCCCCc1cccc(NC(=O)[C@H](N)CCP(=O)(O)O)c1
inactive: CRL-7250 | HEK293 | HaCat | KB-3-1 | NIH3T3 -1.22%

CC1(C)C[C@H]2C3=CCC4[C@@]5(C)CC[C@H](O[C@H]6O[C@H](C(=O)O)[C@@H](O)[C@H](O)[C@H]6O[C@H]6O[C@H](CO)[C@@H](O)[C@H](O)[C@H]6O[C@@H]6O[C@H](CO)[C@@H](O)[C@H](O)[C@H]6O)[C@](C)(CO)C5CC[C@@]4(C)[C@]3(C)CC[C@@]2(C)[C@H](O[C@@H]2OC[C@H](O)[C@H](OC3O[C@H](CO)[C@@H](O)[C@H](O)[C@H]3O)[C@H]2O)[C@@H]1O (stereo not given in full)
inactive: CRL-7250 3.94% | HEK293 | HaCat | KB-3-1 9.85% | NIH3T3 4.34%

CC1(C)CC2C(C1)C1(C)CCC13OC3(CO)C2O (stereo not given)
inactive: CRL-7250 -2.76% | HEK293 | HaCat -6.47% | KB-3-1 | NIH3T3 5%

COc1cc(/C=C/C(=O)O[C@H]2[C@H](O)[C@@H](CO)O[C@@]2(CO)O[C@H]2O[C@H](COC(=O)c3ccc(O)cc3)[C@@H](O)[C@H](O)[C@H]2O)cc(OC)c1OC
inactive: CRL-7250 | HEK293 | HaCat 4.76% | KB-3-1 3.54% | NIH3T3

C=C1C2(CCC(=O)OC2(C)C)CC(OC(=O)/C(C)=C/C)C2(C)C13OC14C(=O)OC(C)(C(=O)C12C(=O)OC4C)C3OC(C)=O (stereo not given)
inactive: CRL-7250 | HEK293 | HaCat | KB-3-1 6.83% | NIH3T3 4.63%

CC1(C)CC(=O)N(CCCCN2CCN(c3ncccn3)CC2)C(=O)C1
inactive: CRL-7250 | HEK293 | HaCat | KB-3-1 4.21% | NIH3T3

CC[C@@H](c1ccc(F)c(F)c1)n1c(C(=O)OC)c(-c2ccno2)[nH]c1=S
inactive: CRL-7250 -7.34% | HEK293 | HaCat | KB-3-1 5.04% | NIH3T3

Cc1[nH]cnc1C1CCN(c2nc3cccc4c3n2CCC4=O)CC1
inactive: CRL-7250 | HEK293 | HaCat | KB-3-1 2.43% | NIH3T3

CC(C)C1=CCC(C)(O)C(OC2OC(CO)C(O)C(O)C2O)C1 (stereo not given)
inactive: CRL-7250 -1.73% | HEK293 | HaCat | KB-3-1 | NIH3T3

C/C(=C\CCC(C)(O)c1ccc(C)cc1)C(=O)O (stereo not given)
inactive: CRL-7250 -2.36% | HEK293 | HaCat | KB-3-1 | NIH3T3 0.595%

CCOC(=O)[C@H](CCc1ccccc1)CC1(C(=O)N[C@H]2CCc3ccccc3N(CC(=O)O)C2=O)CCCC1
inactive: CRL-7250 -3.46% | HEK293 | HaCat | KB-3-1 -2.38% | NIH3T3 3.76%

O=C1N(CC2CCCCN2)CCN1c1ccccc1 (stereo not given)
inactive: CRL-7250 -3.2% | HEK293 | HaCat inactive; activator | KB-3-1 | NIH3T3

c1ccc(Cc2ncc3c(n2)CCNCC3)cc1
inactive: CRL-7250 -2.57% | HEK293 | HaCat -4.11% | KB-3-1 0.381% | NIH3T3

C/C=C/C=C/C=C/C(=O)O[C@@H]1[C@@H](OC)C2=C(C(=O)N(C(C)C(=O)O)C2)[C@@]2(C)CCCC(C)(C)[C@H]12 (stereo not given in full)
inactive: CRL-7250 -1.32% | HEK293 | HaCat | KB-3-1 5.59% | NIH3T3 0.76%

CC1=CC(=O)CC(C)(C)C1CCC(C)OC1OC(COC(=O)c2cc(O)c(O)c(O)c2)C(O)C(O)C1O (stereo not given)
inactive: CRL-7250 -1.65% | HEK293 | HaCat | KB-3-1 | NIH3T3

OCC1OC(Oc2cc(O)c3c(c2)OC(c2ccc(O)cc2)C(O)C3)C(O)C1O (stereo not given)
inactive: CRL-7250 -1.28% | HEK293 | HaCat -8.75% | KB-3-1 9.04% | NIH3T3 2.06%

COc1cccc(-c2ccc([C@@H](Oc3cc(-c4ccc(C[C@H](N)C(=O)O)cc4)nc(N)n3)C(F)(F)F)cc2)c1
inactive: all assays above

C=C[C@H]1[C@H](O[C@@H]2O[C@H](CO)[C@@H](O)[C@H](O)[C@H]2O)OC=C2C(=O)OCC[C@]21O
inactive: CRL-7250 0.194% | HEK293 | HaCat | KB-3-1 0.223% | NIH3T3

CC(=O)O[C@@H]1[C@H](O[C@@H]2O[C@H](CO)[C@@H](O)[C@H](O)[C@H]2O)[C@@H](O[C@@H]2O[C@@H](C)[C@H](O)[C@@H](O[C@@H]3O[C@H](CO)[C@@H](O)[C@H](O)[C@H]3O)[C@H]2O)[C@H](OC(=O)C23CCC4(C)C(=CCC5C6(C)CC(O)C(O[C@@H]7O[C@H](C(=O)O)[C@@H](O)[C@H](O)[C@H]7O)C(C)(C(=O)O)C6CCC54C)C2CC(C)(C)CC3O)O[C@@H]1C (stereo not given in full)
inactive: CRL-7250 -7.88% | HEK293 | HaCat | KB-3-1 | NIH3T3

CC1(C)C(=O)N2c3ccccc3[C@]3(CC(n4cnc5ccccc5c4=O)C(=O)O3)[C@H]2N1O (stereo not given in full)
inactive: CRL-7250 | HEK293 | HaCat | KB-3-1 | NIH3T3 1.65%

C/C=C(/C)C(=O)O[C@H]1C=C(C)C[C@H](OC(=O)c2ccc(O)cc2)C2[C@](O)(C(C)C)CC[C@@]21C (stereo not given in full)
inactive: CRL-7250 -4.39% | HEK293 | HaCat -13.2% | KB-3-1 | NIH3T3 -3.12%

NC(Cc1c[nH]c2ccccc12)C(=O)NC(CCC(=O)O)C(=O)O (stereo not given)
inactive: CRL-7250 | HEK293 | HaCat | KB-3-1 5.6% | NIH3T3 1.77%

CC(C#N)C(C)O[C@@H]1O[C@H](CO)[C@@H](O)[C@H](O)[C@H]1O (stereo not given in full)
inactive: all assays above

C[C@@H]1CC[C@H]2C(C)(C)[C@H](O)[C@H](O)C[C@]2(C)[C@@]12Cc1c(O)cc3c(c1O2)CNC3=O
inactive: CRL-7250 | HEK293 | HaCat | KB-3-1 | NIH3T3 3.46%

CCn1nnnc1NCc1ccc(C(C)C)cc1
inactive: CRL-7250 | HEK293 | HaCat | KB-3-1 2.69% | NIH3T3

C[C@@H]1O[C@@H](O[C@H]2[C@H](O[C@H]3[C@H](O[C@H]4CC[C@@]5(C)C(CC[C@]6(C)C5CC=C5[C@@H]7CC(C)(C(=O)O)C[C@@H](O)[C@]7(C)CC[C@]56C)[C@@]4(C)CO)O[C@H](C(=O)O)[C@@H](O)[C@@H]3O)O[C@H](CO)[C@H](O)[C@@H]2O)[C@H](O)[C@H](O)[C@H]1O (stereo not given in full)
inactive: CRL-7250 -5.52% | HEK293 | HaCat | KB-3-1 | NIH3T3 -3.63%

CCC(=O)N[C@@H]1Cc2ccccc2[C@H](c2ccccc2)C1
inactive: CRL-7250 | HEK293 | HaCat 0.895% | KB-3-1 | NIH3T3

COc1c(C(CC(C)C)OC(C)=O)ccc(Oc2c(O)cc(C)cc2/C=C/C(C)=O)c1C(=O)O (stereo not given)
inactive: CRL-7250 -10.2% | HEK293 | HaCat -7.86% | KB-3-1 3.96% | NIH3T3 -18.3%

C=C1CCC2C(OC(=O)C2(O)COC(C)=O)C2C(=C)C(O)CC12 (stereo not given)
inactive: CRL-7250 -7.9% | HEK293 | HaCat -8.75% | KB-3-1 8.26% | NIH3T3 -5.53%

CCC[C@@H]1C[C@@H](C(=O)N[C@@H]([C@H]2O[C@H](SC)[C@H](O)[C@@H](O)[C@@H]2O)[C@@H](C)O)N(C)C1
inactive: all assays above

C=C1CCC2C(C)(C)C(O)CCC2(C)C1CCC(C)CCOC(=O)CCC(=O)O (stereo not given)
inactive: CRL-7250 -7.27% | HEK293 | HaCat | KB-3-1 1.36% | NIH3T3 -1.95%

CC1(C)CC[C@]2(C(=O)O[C@@H]3O[C@H](CO)[C@@H](O)[C@H](O)[C@H]3O)CC[C@]3(C)C(=CCC4[C@@]5(C)C[C@@H](O)[C@H](O)C(CO)(CO)C5CC[C@]43C)C2[C@@H]1O (stereo not given in full)
inactive: CRL-7250 3.1% | HEK293 | HaCat | KB-3-1 8.19% | NIH3T3

CC1CC(=O)C2=C(O1)OC1(C)CCC3C(C)(C)C=CC(=O)C3(C)C1C2 (stereo not given)
inactive: CRL-7250 -3.54% | HEK293 | HaCat | KB-3-1 | NIH3T3

CC1=C(C)C(=O)OC(C(C)(O)C2CCC3C4CC=C5CC(OC6OC(COC7OC(CO)C(O)C(O)C7O)C(O)C(O)C6O)CC(O)C5(C)C4CCC32C)C1 (stereo not given)
inactive: CRL-7250 -12.7% | HEK293 | HaCat -5.11% | KB-3-1 2.61% | NIH3T3 -0.0747%

O=C(O)C[C@@H](NC(=O)c1cc(-c2ccc(-c3ccncc3)cc2)cs1)c1ccccc1
inactive: CRL-7250 1.97% | HEK293 | HaCat | KB-3-1 4.03% | NIH3T3 1.34%

COC(=O)CC1(O)C(=O)Nc2ccccc21 (stereo not given)
inactive: CRL-7250 3.09% | HEK293 | HaCat -5.67% | KB-3-1 | NIH3T3 2.12%

CC(CCC1(O)OC2CC3C4CCC5CC(O[C@@H]6O[C@H](CO)[C@@H](O)[C@H](O)[C@H]6O[C@@H]6OC[C@@H](O)[C@H](O)[C@H]6O)C(O)CC5(C)C4CCC3(C)C2C1C)CO[C@@H]1O[C@H](CO)[C@@H](O)[C@H](O)[C@H]1O (stereo not given in full)
inactive: CRL-7250 -0.157% | HEK293 | HaCat | KB-3-1 | NIH3T3

CN1C(=O)c2ccccc2NC(=O)[C@]12O[C@@H]2c1cccc(O)c1
inactive: CRL-7250 -2% | HEK293 | HaCat -7.54% | KB-3-1 4.06% | NIH3T3 -15.7%

C[C@@H]1O[C@@H](O[C@H]2[C@H](O)[C@@H](O)[C@H](OC[C@H]3O[C@@H](OC(=O)[C@]45CCC(C)(C)C[C@H]4C4=CCC6[C@@]7(C)C[C@H](O)[C@H](O[C@@H]8O[C@H](CO)[C@@H](O)[C@H](O)[C@H]8O)[C@@](C)(C(=O)O)C7CC[C@@]6(C)[C@]4(C)CC5)[C@H](O[C@@H]4O[C@H](CO)[C@@H](O)[C@H](O)[C@H]4O)[C@@H](O)[C@@H]3O)O[C@@H]2CO)[C@H](O)[C@H](O)[C@H]1O (stereo not given in full)
inactive: CRL-7250 2.51% | HEK293 | HaCat 4.68% | KB-3-1 7.15% | NIH3T3 3.41%
